# Measurements from PubChem BioAssay (NCI).
# Compounds without any hit were thinned out: in the full panel of roughly 79,000, 15% have a hit. A number with no mark means an inactive call. Active and inactive are the calls of the source. No stated cut-off is given here; in the data, active means growth inhibition above about 70%; inactive means the rest.
# How the values were obtained:
# [1] = NCI Yeast Anticancer Drug Screen. Data for the rad52 strain (AID 147);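 further: 0% = growth of vehicle-treated control cultures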; conditions: S. cerevisiae rad52 mutant growth inhibition, stronger effect = higher value
# Method in brief: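 Compounds are applied to a genetically defined yeast strain lacking normal DNA damage repair, and inhibition of growth is expressed relative to cultures given vehicle only.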
# [2] = NCI Yeast Anticancer Drug Screen. Data for the wt1 strain (AID 149);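 further: 0% = growth of vehicle-treated wt1 cultures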; conditions: S. cerevisiae wt1 strain (SPY 50644) growth inhibition, stronger effect = higher value
# Method in brief: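 wt1 yeast, compound-treated; % growth inhibition vs vehicle control.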
# [3] = NCI Yeast Anticancer Drug Screen. Data for the rad50EPP+ strain (AID 151);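 further: 0% = growth of vehicle-treated control cultures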; conditions: S. cerevisiae rad50 mutant strain, stronger effect = higher value
# Method in brief: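 Compounds were applied to the rad50EPP+ yeast strain, which bears a defined DNA repair alteration, and growth inhibition was determined relative to vehicle-treated cultures.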
# [4] = NCI Yeast Anticancer Drug Screen. Data for the mgt1 strain (AID 153); conditions: S. cerevisiae mgt1 mutant growth inhibition, stronger effect = higher value
# Method in brief: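 Strain: mgt1 yeast, one of a set carrying defined DNA damage repair or cell cycle control alterations. Compound-treated growth compared with vehicle.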
# [5] = NCI Yeast Anticancer Drug Screen. Data for the rad50 strain (AID 155);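 further: 0% = growth of vehicle-only cultures of the same strain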; conditions: S. cerevisiae rad50 strain growth inhibition, stronger effect = higher value
# Method in brief: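 Genetically altered yeast (DNA repair pathway); compound treatment; growth inhibition vs vehicle ctrl.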
# [6] = NCI Yeast Anticancer Drug Screen. Data for the mec2-1 strain (AID 157); conditions: S. cerevisiae mec2-1 strain, stronger effect = higher value
# Method in brief: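 Strain: mec2-1 (DNA repair/cell cycle alteration). Compound exposure, then growth measured; inhibition expressed relative to vehicle.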
# [7] = NCI Yeast Anticancer Drug Screen. Data for the rad14 strain (AID 159);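 further: 0% = growth of vehicle-treated control cultures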; conditions: S. cerevisiae rad14 strain growth inhibition, stronger effect = higher value
# Method in brief: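 Test compounds were applied to a repair-deficient yeast strain. Its growth was then compared with that of cultures given vehicle alone, and inhibition was expressed relative to those controls.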
# [8] = NCI Yeast Anticancer Drug Screen. Data for the sgs1 mgt1 strain (AID 161);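 further: 0% = growth of cultures given vehicle only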; conditions: S. cerevisiae sgs1 mgt1 strain, stronger effect = higher value
# Method in brief: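 Inhibition of yeast growth, normalised to vehicle-treated controls, is reported for a strain bearing genetic alterations in DNA damage repair.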
# [9] = NCI Yeast Anticancer Drug Screen. Data for the CLN2oe strain (AID 163);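 further: 0% = growth of vehicle-only control cultures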; conditions: S. cerevisiae CLN2oe strain, stronger effect = higher value
# Method in brief: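 Growth of a genetically modified yeast strain is measured after compound exposure and compared with cultures given vehicle alone.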
# [10] = NCI Yeast Anticancer Drug Screen. Data for the cln2 rad14 strain (AID 165);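 further: 0% = growth equal to vehicle treated cultures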; conditions: S. cerevisiae cln2 rad14 strain, stronger effect = higher value
# Method in brief: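 Compounds are applied to the cln2 rad14 yeast strain, and growth is then compared with that of vehicle-treated cultures to give inhibition.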
# [11] = NCI Yeast Anticancer Drug Screen. Data for the bub3 strain (AID 167); conditions: S. cerevisiae bub3 mutant strain, stronger effect = higher value
# Method in brief: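 Yeast carrying a defined mutation is treated with each compound, and growth is compared with that of vehicle-exposed cells to give inhibition.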
# [12] = NCI Yeast Anticancer Drug Screen. Data for the wt2 strain (AID 169);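 further: 0% = growth of vehicle-treated yeast cultures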; conditions: S. cerevisiae wt2 strain growth inhibition, stronger effect = higher value
# Method in brief: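 This strain belongs to a panel of yeast strains with defined genetic alterations in DNA damage repair or cell cycle control. Compounds are applied, and growth inhibition is measured against vehicle-treated cultures.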
# [13] = NCI Yeast Anticancer Drug Screen. Data for the mlh1 strain (AID 171);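 further: 0% = growth of vehicle-treated control cultures of the same strain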; conditions: S. cerevisiae mlh1 strain growth inhibition, stronger effect = higher value
# Method in brief: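 Growth of the mutant yeast strain after compound exposure, expressed as inhibition relative to vehicle-only controls.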
# [14] = NCI Yeast Anticancer Drug Screen. Data for the sgs1 strain (AID 173);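 further: 0% = growth of vehicle-only control cultures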; conditions: S. cerevisiae sgs1 mutant, stronger effect = higher value
# Method in brief: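 Growth of a yeast strain bearing a defined genetic alteration is measured after compound treatment. Inhibition is expressed relative to vehicle-only controls.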
# [15] = NCI Yeast Anticancer Drug Screen. Data for the mlh1 rad18 strain (AID 175); conditions: S. cerevisiae mlh1 rad18 strain growth inhibition, stronger effect = higher value
# Method in brief: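 Read-out is yeast growth inhibition, calculated against vehicle-only controls. The compound was applied to a strain engineered with DNA damage repair alterations.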
# [16] = NCI Yeast Anticancer Drug Screen. Data for the rad18 strain (AID 177); conditions: S. cerevisiae rad18 mutant growth inhibition, stronger effect = higher value
# Method in brief: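 Growth of the mutant yeast strain after compound exposure, normalised to vehicle-only cultures.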
# [17] = at 5.0 µM (retest, dose inferred, filed as 0.5)
# [18] = at 50.0 µM (retest, dose inferred, filed as 5.0)
structure (smiles),measurement,setting,value
CN1CCN(C(=O)/C=C/C(=O)c2ccccc2)CC1,growth inhibition,[1]; at 1.2 µM,4%
same,growth inhibition,[1]; at 3.7 µM,11%
same,growth inhibition,[1]; at 11.0 µM,24%
same,growth inhibition,[1]; at 33.0 µM,63%
same,growth inhibition,[1]; at 100.0 µM,86% (active)
same,growth inhibition,[2]; at 1.2 µM,4%
same,growth inhibition,[2]; at 3.7 µM,12%
same,growth inhibition,[2]; at 11.0 µM,24%
same,growth inhibition,[2]; at 33.0 µM,47%
same,growth inhibition,[2]; at 100.0 µM,87% (active)
same,growth inhibition,[3]; at 1.2 µM,4%
same,growth inhibition,[3]; at 3.7 µM,13%
same,growth inhibition,[3]; at 11.0 µM,31%
same,growth inhibition,[3]; at 33.0 µM,50%
same,growth inhibition,[3]; at 100.0 µM,66%
same,growth inhibition,[4]; at 1.2 µM,2%
same,growth inhibition,[4]; at 3.7 µM,10%
same,growth inhibition,[4]; at 11.0 µM,34%
same,growth inhibition,[4]; at 33.0 µM,79% (active)
same,growth inhibition,[4]; at 100.0 µM,95% (active)
same,growth inhibition,[5]; at 1.2 µM,-3%
same,growth inhibition,[5]; at 3.7 µM,-8%
same,growth inhibition,[5]; [17],9%
same,growth inhibition,[5]; at 11.0 µM,23%
same,growth inhibition,[5]; at 33.0 µM,69%
same,growth inhibition,[5]; [18],-3%
same,growth inhibition,[5]; at 50.0 µM,93.3% (active)
same,growth inhibition,[5]; at 100.0 µM,90% (active)
same,growth inhibition,[6]; at 1.2 µM,2%
same,growth inhibition,[6]; at 3.7 µM,12%
same,growth inhibition,[6]; [17],-3%
same,growth inhibition,[6]; at 11.0 µM,35%
same,growth inhibition,[6]; at 33.0 µM,67%
same,growth inhibition,[6]; [18],-3%
same,growth inhibition,[6]; at 50.0 µM,95% (active)
same,growth inhibition,[6]; at 100.0 µM,94% (active)
same,growth inhibition,[7]; at 1.2 µM,9%
same,growth inhibition,[7]; at 3.7 µM,12%
same,growth inhibition,[7]; at 11.0 µM,20%
same,growth inhibition,[7]; at 33.0 µM,40%
same,growth inhibition,[7]; at 100.0 µM,87% (active)
same,growth inhibition,[8]; [17],6%
same,growth inhibition,[8]; [18],-9%
same,growth inhibition,[8]; at 50.0 µM,95.5% (active)
same,growth inhibition,[9]; at 1.2 µM,3%
same,growth inhibition,[9]; at 3.7 µM,6%
same,growth inhibition,[9]; at 11.0 µM,15%
same,growth inhibition,[9]; at 33.0 µM,36%
same,growth inhibition,[9]; at 100.0 µM,76% (active)
same,growth inhibition,[10]; [17],39%
same,growth inhibition,[10]; [18],-10%
same,growth inhibition,[10]; at 50.0 µM,72.8% (active)
same,growth inhibition,[11]; at 1.2 µM,-3%
same,growth inhibition,[11]; at 3.7 µM,3%
same,growth inhibition,[11]; [17],7%
same,growth inhibition,[11]; at 11.0 µM,28%
same,growth inhibition,[11]; at 33.0 µM,80% (active)
same,growth inhibition,[11]; [18],91% (active)
same,growth inhibition,[11]; at 50.0 µM,82.5% (active)
same,growth inhibition,[11]; at 100.0 µM,90% (active)
same,growth inhibition,[12]; at 1.2 µM,1%
same,growth inhibition,[12]; at 3.7 µM,10%
same,growth inhibition,[12]; at 11.0 µM,36%
same,growth inhibition,[12]; at 33.0 µM,76% (active)
same,growth inhibition,[12]; at 100.0 µM,93% (active)
same,growth inhibition,[13]; at 1.2 µM,-1%
same,growth inhibition,[13]; at 3.7 µM,12%
same,growth inhibition,[13]; at 11.0 µM,35%
same,growth inhibition,[13]; at 33.0 µM,85% (active)
same,growth inhibition,[13]; at 100.0 µM,96% (active)
same,growth inhibition,[14]; at 1.2 µM,5%
same,growth inhibition,[14]; at 3.7 µM,15%
same,growth inhibition,[14]; at 11.0 µM,42%
same,growth inhibition,[14]; at 33.0 µM,84% (active)
same,growth inhibition,[14]; at 100.0 µM,95% (active)
same,growth inhibition,[15]; [17],-5%
same,growth inhibition,[15]; [18],7%
same,growth inhibition,[15]; at 50.0 µM,97.5% (active)
same,growth inhibition,[16]; at 1.2 µM,2%
same,growth inhibition,[16]; at 3.7 µM,11%
same,growth inhibition,[16]; at 11.0 µM,38%
same,growth inhibition,[16]; at 33.0 µM,84% (active)
same,growth inhibition,[16]; at 100.0 µM,95% (active)
